{"source": "PubChem BioAssay (NCATS)", "note": "Values joined by “and” are separate entries in the source; they are usually repeats but may differ in a detail not shown here. Identical values can stand only once. Results filed as inconclusive are left out. A call without a number means that no potency is given here. Where a structure was tested more than once in an assay, its records may differ in their call. Active and inactive are the calls of the source. Calls follow the shape of the dose curve; as a rule, active = well fitted inhibition curve with a large enough effect; inconclusive = small, poorly fitted or top-dose-only effect; inactive = flat fitted curve, though single readings scatter. Potency is read from the fitted curve at half-maximal effect."}
{"target": "Ubiquitin carboxyl-terminal hydrolase 1 (Homo sapiens) (UniProt O94782)", "sequence (O94782 whole entry, looked up)": "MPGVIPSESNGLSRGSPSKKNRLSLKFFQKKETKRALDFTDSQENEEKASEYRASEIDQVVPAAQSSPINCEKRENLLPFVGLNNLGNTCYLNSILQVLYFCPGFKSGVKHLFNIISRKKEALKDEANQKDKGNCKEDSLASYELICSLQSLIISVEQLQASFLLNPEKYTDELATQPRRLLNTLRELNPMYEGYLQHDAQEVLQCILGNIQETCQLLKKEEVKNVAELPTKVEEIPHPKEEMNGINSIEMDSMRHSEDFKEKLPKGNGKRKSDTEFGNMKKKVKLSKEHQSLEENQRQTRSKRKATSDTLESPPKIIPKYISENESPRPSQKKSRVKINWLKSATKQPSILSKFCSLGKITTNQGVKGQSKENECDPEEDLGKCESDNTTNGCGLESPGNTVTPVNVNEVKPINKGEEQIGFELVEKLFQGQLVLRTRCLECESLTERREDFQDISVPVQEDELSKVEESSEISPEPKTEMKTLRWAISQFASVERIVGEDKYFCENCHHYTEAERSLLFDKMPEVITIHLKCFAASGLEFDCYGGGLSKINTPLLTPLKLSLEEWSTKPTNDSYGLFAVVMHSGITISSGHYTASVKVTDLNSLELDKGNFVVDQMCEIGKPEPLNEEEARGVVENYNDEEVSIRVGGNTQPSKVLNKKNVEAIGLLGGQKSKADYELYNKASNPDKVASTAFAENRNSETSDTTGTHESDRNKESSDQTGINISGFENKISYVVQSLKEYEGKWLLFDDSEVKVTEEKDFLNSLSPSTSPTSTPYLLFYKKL", "assay": "Inhibitors of USP1/UAF1: Pilot qHTS (AID 504865); also: nearly all actives have a fitted effect of over 35% in size", "conditions": "purified USP1/UAF1, Ub-rhodamine cleavage fluorescence; series mostly up to 114 µM", "text": "Deubiquitinating enzymes (DUBs) are a class of enzymes that can cleave isopeptide bond formed between the C-terminal carboxylate of ubiquitin and a lysine side-chain amino group on the target protein. Among them, ubiquitin specific proteases (USPs) constitute the largest DUB family. Human USPs are emerging as promising targets for pharmacological intervention because of their connection to a number of human diseases, including prostate, colon and breast cancer (1, 2), pediatric acute lymphoblastic leukemia (3), and familial cylindromatosis (4). The advantage of inhibiting USPs lies in the potential specificity of therapeutic intervention that can lead to better efficacy and reduce nonspecific side effects.\nIn a collaboration between the University of Delaware and the NIH Chemical Genomics Center, a high-throughput screen assay was developed to screen for USP1/UAF1 inhibitors. This miniaturized assay has a fluorescent read-out and is used to screen the NIH Molecular Libraries Small Molecule Repository (MLSMR) in order to identify a small molecule that inhibits USP1.\nNIH Chemical Genomics Center [NCGC]\nNIH Molecular Libraries Probe Centers Network [MLPCN]\nAssay Submitter (PI): Zhihao Zhuang, University of Delaware\n1. Priolo, C., et al. (2006) The isopeptidase USP2a protects human prostate cancer from apoptosis. Cancer Res 66, 8625-8632\n2. Popov, N., et al. (2007) The ubiquitin-specific protease USP28 is required for MYC stability. Nat Cell Biol 9, 765-774\n3. De Pitta, C., et al. (2005) A leukemia-enriched cDNA microarray platform identifies new transcripts with relevance to the biology of pediatric acute lymphoblastic leukemia. Haematologica 90, 890-898\n4. Kovalenko, A., et al. (2003) The tumour suppressor CYLD negatively regulates NF-kappaB signalling by deubiquitination. Nature 424, 801-805\n3 microliters of reagents (buffer in columns 3 and 4 as negative control and 1nM USP1/UAF1 complex in columns 1, 2, and 5-48) are dispensed into Greiner black solid bottom 1536-well assay plates. Compounds are then transferred via Kalypsys pin tool equipped with 1536-pin array (10nl slotted pins, V&P Scientific, San Diego, CA). Following an incubation step of 15 min at room temperature, 1ul of Ub-Rho substrate (150nM final concentration) is added to initiate the reaction. The plates are immediately centrifuged at 1000 rpm for 15 seconds, and subsequently transferred to a ViewLux high-throughput CCD imager (PerkinElmer) wherein kinetic measurements of fluorescence are acquired using 480 nm excitation/540 nm emission filter set (6 reads every 60 seconds, see Table 1). All reagents are diluted in an assay buffer consisting of 50mM HEPES (pH 7.8), 0.5mM EDTA, 0.1 mg/ml BSA, 1mM TCEP, and 0.01% Tween-20."}
{"smiles": "Clc1ccc2c(c1)C(N1CCNCC1)=Nc1ccccc1O2", "Potency": "inactive"}
{"smiles": "CC(C)(Oc1ccc(C2CC2(Cl)Cl)cc1)C(=O)O", "note": "(stereo not given)", "Potency": "inactive"}
{"smiles": "COc1ccccc1OCC(O)CN1CCN(CC(=O)Nc2c(C)cccc2C)CC1", "note": "(stereo not given)", "Potency": "inactive"}
{"smiles": "Cn1c(=O)c2c(ncn2C)n(C)c1=O", "Potency": "inactive"}
{"smiles": "COC(=O)Nc1nc2ccc(C(=O)c3cccs3)cc2[nH]1", "Potency": "inactive"}
{"smiles": "CC(C)NCC(O)c1ccc(O)c(O)c1", "note": "(stereo not given)", "Potency": "inactive"}
{"smiles": "NCCCCCC(=O)O", "Potency": "inactive"}
{"smiles": "NC(=O)NO", "Potency": "inactive"}
{"smiles": "O=C(c1ccc(OCCN2CCCCC2)cc1)c1c(-c2ccc(O)cc2)sc2cc(O)ccc12", "Potency": "inactive"}
{"smiles": "COc1ccc(C2CNC(=O)C2)cc1OC1CCCC1", "note": "(stereo not given)", "Potency": "inactive"}
{"smiles": "CN(C)CCC=C1c2ccccc2C=Cc2ccccc21", "Potency": "inactive"}
{"smiles": "CN(CCOc1ccc(NS(C)(=O)=O)cc1)CCc1ccc(NS(C)(=O)=O)cc1", "Potency": "inactive"}
{"smiles": "Cn1cnc2c1c(=O)[nH]c(=O)n2C", "Potency": "inactive"}
{"smiles": "CC[C@@]1(O)C(=O)OCc2c1cc1n(c2=O)Cc2cc3c(CN(C)C)c(O)ccc3nc2-1", "Potency": "79.4 µM (active)"}
{"smiles": "Nc1c2c(nc3ccccc13)CCCC2", "Potency": "inactive"}
{"smiles": "CC1COc2c(N3CCN(C)CC3)c(F)cc3c(=O)c(C(=O)O)cn1c23", "note": "(stereo not given)", "Potency": "inactive"}
{"smiles": "N[C@@H](Cc1c[nH]c2ccc(O)cc12)C(=O)O", "Potency": "inactive"}
{"smiles": "O=c1c(-c2ccc(O)cc2)coc2cc(O)cc(O)c12", "Potency": "inactive"}
{"smiles": "COc1ccc2[nH]cc(CCNC(C)=O)c2c1", "Potency": "inactive"}
{"smiles": "CN(C)c1nc(N(C)C)nc(N(C)C)n1", "Potency": "inactive"}
{"smiles": "Clc1ccc(C(c2ccccc2Cl)C(Cl)Cl)cc1", "note": "(stereo not given)", "Potency": "inactive"}
{"smiles": "Cc1ccc(C(=O)Nc2ccc(S(=O)(=O)O)c3cc(S(=O)(=O)O)cc(S(=O)(=O)O)c23)cc1NC(=O)c1cccc(NC(=O)Nc2cccc(C(=O)Nc3cc(C(=O)Nc4ccc(S(=O)(=O)O)c5cc(S(=O)(=O)O)cc(S(=O)(=O)O)c45)ccc3C)c2)c1", "Potency": "14.1 µM (active) and 7.94 µM (active) and 5.01 µM (active)"}
{"smiles": "CN1CCN2c3ccccc3Cc3ccccc3C2C1", "note": "(stereo not given)", "Potency": "inactive"}
{"smiles": "CN1CCC(=C2c3ccccc3CC(=O)c3sccc32)CC1", "Potency": "inactive"}
{"smiles": "Nc1ccn([C@H]2CC[C@@H](CO)O2)c(=O)n1", "Potency": "inactive"}
{"smiles": "CS(=O)(=O)Nc1ccc([N+](=O)[O-])cc1Oc1ccccc1", "Potency": "inactive"}
{"smiles": "CCC1(C)CC(=O)NC1=O", "note": "(stereo not given)", "Potency": "inactive"}
{"smiles": "CC(C(=O)O)c1cccc(C(=O)c2ccccc2)c1", "note": "(stereo not given)", "Potency": "inactive"}
{"smiles": "O=C(Nc1ccc([N+](=O)[O-])cc1Cl)c1cc(Cl)ccc1O", "Potency": "inactive"}
{"smiles": "NCCc1cnc[nH]1", "Potency": "44.7 µM (active) and inactive"}
{"smiles": "COc1ccc2c(c1)c(CC(=O)O)c(C)n2C(=O)c1ccc(Cl)cc1", "Potency": "inactive"}
{"smiles": "Cc1ccccc1N1C(=O)c2cc(S(N)(=O)=O)c(Cl)cc2NC1C", "note": "(stereo not given)", "Potency": "inactive"}
{"smiles": "CN1CCC(=C2c3ccccc3C=Cc3ccccc32)CC1", "Potency": "inactive"}
{"smiles": "CN(C)CCCN1c2ccccc2CCc2ccc(Cl)cc21", "Potency": "inactive"}
{"smiles": "CCc1cccc2c3c([nH]c12)C(CC)(CC(=O)O)OCC3", "note": "(stereo not given)", "Potency": "inactive"}
{"smiles": "CN1CCN(C2=Nc3cc(Cl)ccc3Nc3ccccc32)CC1", "Potency": "inactive"}
{"smiles": "COc1nc(C)nc(Cl)c1NC1=NCCN1", "Potency": "inactive"}
{"smiles": "NS(=O)(=O)c1cc2c(cc1Cl)NCNS2(=O)=O", "Potency": "inactive"}
{"smiles": "NCCS(=O)(=O)O", "Potency": "inactive"}
{"smiles": "C[C@H]1c2cccc(O)c2C(O)=C2C(=O)[C@]3(O)C(O)=C(C(N)=O)C(=O)[C@@H](N(C)C)[C@@H]3[C@@H](O)[C@@H]21", "Potency": "inactive"}
